We go through three compounds from PubChem BioAssay (EPA / NIEHS).

A word on the AC50: it is the midpoint of the concentration-response curve, whichever way the signal moves.

Structures are written as SMILES. Active and inactive are the calls of the source. How the source made its calls: active means hit-call score of the fitted dose curve at least 0.9, where 1 is the maximum; inactive means score below 0.9.

What all share (conditions): mRNA level, 48 h; actives raise or lower the signal
Read-out in experiment [1]: Bcl-2 (BID) gene, BID (gene 637)
Description: LTEA_HepaRG_BID: Life Technologies and Expression Analysis (LTEA) Assay for Bcl-2 (BID) gene using HepaRG (AID 2283476). The essentials: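 Gene expression by qRT-PCR in HepaRG cells after 48 h exposure, duplicate wells, eight half-log concentrations topping at 100 uM in 0.5% DMSO. Normalized to ACTB, GAPDH, POLR2A; bidirectional fitting relative to DMSO.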

Read-out in the next experiment: Caspase-3 (Homo sapiens) (UniProt P42574)
Description: LTEA_HepaRG_CASP3: Life Technologies and Expression Analysis (LTEA) Assay for cysteine-aspartic acid protease (CASP3) using HepaRG (AID 2283477). The essentials: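 In HepaRG liver cells dosed for 48 h at up to 100 uM (eight-point, duplicate), CASP3 expression changes are scored by qRT-PCR. Activity is fitted in both directions with 0.5% DMSO as baseline.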

Read-out in experiment [2]: Cytochrome P450 (CYP24A1), CYP24A1 (gene 1591)
Description: LTEA_HepaRG_CYP24A1: Life Technologies and Expression Analysis (LTEA) Assay for Cytochrome P450 (CYP24A1) using HepaRG (AID 2283478). The essentials: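 Human liver HepaRG cultures receive each chemical for 48 h across an eight-point half-log series topping at 100 uM in 0.5% DMSO. Induction or suppression of CYP24A1 mRNA is scored relative to vehicle after housekeeping-gene normalization.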

Read-out in experiment [3]: Cytochrome P450 (CYP1A2), CYP1A2 (gene 1544)
Description: LTEA_HepaRG_CYP1A2: Life Technologies and Expression Analysis (LTEA) Assay for Cytochrome P450 (CYP1A2) using HepaRG (AID 2283479). The essentials: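 Assesses CYP1A2 mRNA in human HepaRG liver cells after 48 h chemical exposure at up to 100 uM. Values come from qRT-PCR with bidirectional curve fitting relative to DMSO.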

Read-out in experiment [4]: cysteine-aspartic acid protease (CASP8), CASP8 (gene 841)
In words: LTEA_HepaRG_CASP8: Life Technologies and Expression Analysis (LTEA) Assay for cysteine-aspartic acid protease (CASP8) using HepaRG (AID 2283480). The procedure, abridged:
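Differentiated HepaRG cells in serum-free induction medium, 48 h exposure, eight-point half-log series from 100 uM in 0.5% DMSO, duplicates. CASP8 mRNA by qRT-PCR, normalized to ACTB, GAPDH, POLR2A; bidirectional fit versus DMSO.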

Read-out in experiment [5]: Cytochrome P450 (CYP2B6), CYP2B6 (gene 1555)
In words: LTEA_HepaRG_CYP2B6: Life Technologies and Expression Analysis (LTEA) Assay for Cytochrome P450 (CYP2B6) using HepaRG (AID 2283481). The essentials: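 Using 48 h treatment of HepaRG cells in serum-free induction medium, concentrations spanned half-log steps from 100 uM in 0.5% DMSO vehicle. CYP2B6 mRNA induction or loss is scored by qRT-PCR against DMSO.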

Read-out in experiment [6]: Cytochrome P450 2C19 (Homo sapiens) (UniProt P33261)
Description: LTEA_HepaRG_CYP2C19: Life Technologies and Expression Analysis (LTEA) Assay for CYP2C19 using HepaRG (AID 2283482). The essentials: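 Human HepaRG liver cells received test chemicals for 48 h (highest 100 uM, half-log dilutions in 0.5% DMSO). CYP2C19 mRNA induction or loss is read by multiplexed qRT-PCR and fitted in both directions versus vehicle.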

Read-out in another experiment: CYP2C8 (gene 1558)
In words: LTEA_HepaRG_CYP2C8: Life Technologies and Expression Analysis (LTEA) Assay for CYP2C8 using HepaRG (AID 2283483). The procedure, abridged:
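Differentiated HepaRG cells in serum-free induction medium exposed 48 h in duplicate to 8 half-log concentrations from 100 uM in 0.5% DMSO. CYP2C8 mRNA by qRT-PCR normalized to ACTB, GAPDH, POLR2A; bidirectional fit versus DMSO.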

Read-out in another experiment: CYP2C9 (gene 1559)
In words: LTEA_HepaRG_CYP2C9: Life Technologies and Expression Analysis (LTEA) Assay for CYP2C9 using HepaRG (AID 2283484). The essentials: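 Differentiated human HepaRG cells in serum-free induction medium were exposed 48 h to chemicals in 8-point half-log series from 100 uM (0.5% DMSO), in duplicate. CYP2C9 mRNA was measured by qRT-PCR, normalized to ACTB/GAPDH/POLR2A, with bidirectional fitting versus DMSO.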

Read-out in another experiment: CYP2E1 (gene 1571)
Description: LTEA_HepaRG_CYP2E1: Life Technologies and Expression Analysis (LTEA) Assay for CYP2E1 using HepaRG (AID 2283485). The procedure, abridged: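 HepaRG cells, plated 48 h, then exposed 48 h in serum-free induction medium to eight half-log concentrations from 100 uM in 0.5% DMSO, duplicate. CYP2E1 mRNA by qRT-PCR, normalized to ACTB/GAPDH/POLR2A; bidirectional fit versus DMSO.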

Read-out in a further experiment: CYP4A11 (gene 1579)
Description: LTEA_HepaRG_CYP4A11: Life Technologies and Expression Analysis (LTEA) Assay for CYP4A11 using HepaRG (AID 2283486). The procedure, abridged: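 Readout is CYP4A11 mRNA induction or suppression (qRT-PCR, ACTB/GAPDH/POLR2A normalization) in human HepaRG cells after 48 h chemical treatment, concentrations to 100 uM in 0.5% DMSO, fitted bidirectionally against vehicle.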

Read-out in experiment [7]: Cytochrome P450 3A4 (Homo sapiens) (UniProt P08684)
Description: LTEA_HepaRG_CYP3A4: Life Technologies and Expression Analysis (LTEA) Assay for CYP3A4 using HepaRG (AID 2283487). The essentials:
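In a human hepatic line (HepaRG), duplicate wells were treated 48 h with up to 100 uM chemical in half-log dilutions. Endpoint: CYP3A4 mRNA induction or loss relative to 0.5% DMSO vehicle, by qRT-PCR.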

Read-out in experiment [8]: Pro-epidermal growth factor (Homo sapiens) (UniProt P01133)
Description: LTEA_HepaRG_EGF: Life Technologies and Expression Analysis (LTEA) Assay for Epidermal growth factor (EGF) using HepaRG (AID 2283489). The procedure, abridged: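 EGF expression changes in human HepaRG cells are scored by bidirectional fitting relative to 0.5% DMSO controls. Chemicals are tested at eight half-log concentrations up to 100 uM for 48 h in serum-free induction medium.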

Read-out in experiment [9]: Early growth response protein 1 (EGR1) transcription factor, EGR1 (gene 1958)
Description: LTEA_HepaRG_EGR1: Life Technologies and Expression Analysis (LTEA) Assay for Early growth response protein 1 (EGR1) transcription factor using HepaRG (AID 2283490). The essentials:
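Differentiated HepaRG cells in serum-free induction medium exposed 48 hours, duplicate, to 8 half-log concentrations up to 100 uM in 0.5% DMSO. EGR1 mRNA measured by TaqMan qRT-PCR, normalized to ACTB, GAPDH, POLR2A; bidirectional fit versus DMSO.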

Read-out in experiment [10]: Ezrin (EZR), EZR (gene 7430)
In words: LTEA_HepaRG_EZR: Life Technologies and Expression Analysis (LTEA) Assay for Ezrin (EZR) using HepaRG (AID 2283491). The procedure, abridged:
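Gain or loss of EZR mRNA is scored relative to 0.5% DMSO in human HepaRG cultures treated 48 h with test chemicals in duplicate, eight half-log concentrations from 100 uM.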

Read-out in experiment [11]: Cytochrome P450 3A7 (Homo sapiens) (UniProt P24462)
In words: LTEA_HepaRG_CYP3A7: Life Technologies and Expression Analysis (LTEA) Assay for CYP3A7 using HepaRG (AID 2283492). The essentials: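 Cells were thawed, plated, cultured 48 h, then treated for a further 48 h with chemicals (eight-point half-log series from 100 uM, 0.5% DMSO). RNA was isolated and CYP3A7 expression quantified by qRT-PCR normalised to ACTB, GAPDH and POLR2A.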

Read-out in another experiment: CYP3A5 (gene 1577)
Description: LTEA_HepaRG_CYP3A5: Life Technologies and Expression Analysis (LTEA) Assay for CYP3A5 using HepaRG (AID 2283493). The procedure, abridged:
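HepaRG cells, plated 48 h then in serum-free induction medium, dosed in duplicate for 48 h with eight half-log concentrations up to 100 uM in 0.5% DMSO. Gene mRNA by Fluidigm TaqMan qRT-PCR, normalized to ACTB, GAPDH, POLR2A.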

Read-out in experiment [12]: Fatty Acid-Binding Protein 1 (FABP1), FABP1 (gene 2168)
Description: LTEA_HepaRG_FABP1: Life Technologies and Expression Analysis (LTEA) Assay for Fatty Acid-Binding Protein 1 (FABP1) using HepaRG (AID 2283494). The essentials: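 Differentiated human HepaRG cells exposed 48 h in serum-free induction medium to eight half-log concentrations up to 100 uM (0.5% DMSO), duplicate. FABP1 mRNA by qRT-PCR, normalised to ACTB, GAPDH, POLR2A; bidirectional fitting against DMSO.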

Read-out in experiment [13]: Cytochrome P450 4A22 (Homo sapiens) (UniProt Q5TCH4)
Description: LTEA_HepaRG_CYP4A22: Life Technologies and Expression Analysis (LTEA) Assay for Cytochrome P450 4A22 (CYP4A22) using HepaRG (AID 2283495). The procedure, abridged: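 Cryopreserved HepaRG cells, plated and cultured 48 h, then switched to serum-free induction medium and treated 48 h (duplicates, up to 100 uM, half-log steps, 0.5% DMSO). Expression change of CYP4A22 was fitted bidirectionally against vehicle.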

Read-out in experiment [14]: DNA damage-inducible transcript 3 (DDIT3), DDIT3 (gene 1649)
Description: LTEA_HepaRG_DDIT3: Life Technologies and Expression Analysis (LTEA) Assay for DNA damage-inducible transcript 3 (DDIT3) using HepaRG (AID 2283488). The essentials:
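HepaRG cells, 48 h after plating, exposed 48 h in serum-free induction medium to 8 half-log concentrations up to 100 uM in 0.5% DMSO, in duplicate. DDIT3 mRNA measured by TaqMan qRT-PCR, normalized to ACTB, GAPDH and POLR2A. Fitted bidirectionally against DMSO.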

Chain of Caspase-3 (Homo sapiens) (P42574 whole entry, looked up): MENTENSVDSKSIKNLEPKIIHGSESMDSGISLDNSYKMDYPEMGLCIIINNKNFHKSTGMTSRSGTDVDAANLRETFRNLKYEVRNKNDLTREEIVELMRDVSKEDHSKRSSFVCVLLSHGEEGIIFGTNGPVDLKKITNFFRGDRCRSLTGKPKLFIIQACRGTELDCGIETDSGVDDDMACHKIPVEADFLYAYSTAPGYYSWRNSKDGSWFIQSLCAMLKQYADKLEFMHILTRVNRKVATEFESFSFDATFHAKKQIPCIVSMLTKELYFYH
Chain of Cytochrome P450 2C19 (Homo sapiens) (P33261 whole entry, looked up): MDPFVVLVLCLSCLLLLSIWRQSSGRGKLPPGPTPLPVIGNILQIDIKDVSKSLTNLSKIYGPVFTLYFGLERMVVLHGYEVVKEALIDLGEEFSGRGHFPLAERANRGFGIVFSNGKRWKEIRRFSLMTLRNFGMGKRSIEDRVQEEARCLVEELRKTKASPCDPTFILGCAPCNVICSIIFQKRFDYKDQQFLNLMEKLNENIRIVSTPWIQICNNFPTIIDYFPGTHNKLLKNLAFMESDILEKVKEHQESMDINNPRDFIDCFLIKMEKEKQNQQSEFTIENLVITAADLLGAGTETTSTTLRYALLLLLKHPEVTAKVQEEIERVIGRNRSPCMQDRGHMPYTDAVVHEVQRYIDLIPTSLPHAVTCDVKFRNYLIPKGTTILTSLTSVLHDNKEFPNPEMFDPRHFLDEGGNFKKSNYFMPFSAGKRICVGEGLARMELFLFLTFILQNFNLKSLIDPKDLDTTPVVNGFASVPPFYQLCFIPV
Chain of Cytochrome P450 3A4 (Homo sapiens) (P08684 whole entry, looked up): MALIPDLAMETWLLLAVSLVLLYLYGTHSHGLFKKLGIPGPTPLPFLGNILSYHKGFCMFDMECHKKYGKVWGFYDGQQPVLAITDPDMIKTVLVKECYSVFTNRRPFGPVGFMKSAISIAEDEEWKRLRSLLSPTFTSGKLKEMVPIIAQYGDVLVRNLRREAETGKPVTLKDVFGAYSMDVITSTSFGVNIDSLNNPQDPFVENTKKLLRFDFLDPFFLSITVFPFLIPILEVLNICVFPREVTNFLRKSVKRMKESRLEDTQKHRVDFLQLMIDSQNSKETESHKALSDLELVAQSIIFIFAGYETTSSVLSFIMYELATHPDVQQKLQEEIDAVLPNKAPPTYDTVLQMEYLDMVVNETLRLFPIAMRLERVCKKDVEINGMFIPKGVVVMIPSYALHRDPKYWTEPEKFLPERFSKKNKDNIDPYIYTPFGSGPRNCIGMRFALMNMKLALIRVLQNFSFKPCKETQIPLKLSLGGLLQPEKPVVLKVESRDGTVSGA
Chain of Cytochrome P450 3A7 (Homo sapiens) (P24462 whole entry, looked up): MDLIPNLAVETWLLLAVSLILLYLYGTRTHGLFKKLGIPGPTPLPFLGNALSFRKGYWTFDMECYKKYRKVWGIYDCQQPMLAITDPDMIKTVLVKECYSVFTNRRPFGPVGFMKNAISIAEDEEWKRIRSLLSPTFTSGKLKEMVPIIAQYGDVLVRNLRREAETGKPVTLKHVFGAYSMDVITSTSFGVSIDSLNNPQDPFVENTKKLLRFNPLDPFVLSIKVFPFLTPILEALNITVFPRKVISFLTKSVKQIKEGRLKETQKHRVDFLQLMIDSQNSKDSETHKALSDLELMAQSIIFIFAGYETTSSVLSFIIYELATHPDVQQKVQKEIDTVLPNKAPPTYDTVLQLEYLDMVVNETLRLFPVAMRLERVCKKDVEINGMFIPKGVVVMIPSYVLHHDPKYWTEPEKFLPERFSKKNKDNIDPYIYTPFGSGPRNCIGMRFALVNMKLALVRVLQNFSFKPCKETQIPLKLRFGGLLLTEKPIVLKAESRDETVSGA

Consider `Cc1nc(N(C)C)nc(OC(=O)N(C)C)c1C`, for which the compound was called inactive (in experiment [1]; with Caspase-3 (Homo sapiens); in [3]; in [4]; in the experiment with CYP2C9 (gene 1559); with CYP2E1 (gene 1571)). In addition, the call (with CYP4A11 (gene 1579); in experiment [8]; in experiment [9]; in [10]; in the experiment with CYP3A5 (gene 1577); in experiment [12]) was inactive. In experiment [13], the compound was called inactive. Moreover, the AC50 in experiment [2] was 92.4 µM (active); in [5], 8.42 µM (active); in experiment [6] it was 19.7 µM (active); with CYP2C8 (gene 1558) it was 9.92 µM (active); in experiment [7] it was 40.7 µM (active); in experiment [11], 19.9 µM (active).

For `CCSC(=O)N1CCCCCC1`, the outcome (in experiment [1]; in the experiment with Caspase-3 (Homo sapiens); in experiment [2]; in [3]; in experiment [4]; in experiment [6]) was inactive. Besides, the call (with CYP2C8 (gene 1558); with CYP2C9 (gene 1559); with CYP2E1 (gene 1571); in the experiment with CYP4A11 (gene 1579); in experiment [8]; in experiment [9]) was inactive. The compound was called inactive (in [10]; in experiment [11]; in the experiment with CYP3A5 (gene 1577); in experiment [12]; in experiment [13]). Also, the AC50 was 2.93 µM (active) in experiment [5] and 30 µM (active) in experiment [7].

On to `O=C(O)c1c(Cl)ccc2cc(Cl)cnc12`, for which the compound was classed as inactive (in experiment [1]; in the experiment with Caspase-3 (Homo sapiens); in experiment [2]; in [3]; in experiment [4]; in experiment [5]). Besides, the result (in experiment [6]; in the experiment with CYP2C8 (gene 1558); in the experiment with CYP2C9 (gene 1559); with CYP2E1 (gene 1571); with CYP4A11 (gene 1579); in experiment [7]) was inactive. The outcome (in experiment [14]; in experiment [8]; in experiment [9]; in experiment [10]; with CYP3A5 (gene 1577); in experiment [12]) was inactive. Moreover, in experiment [13], the call was inactive.
